This is one part of the list. No count for the full screen is at hand.
Target: furin, P09958
Assay: furin cleavage Z-score vs untreated control; higher = more cleavage, active = 3.5 or more, inactive = 1 or less, 8 variable residues between constant flanks
Outline: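 Purified furin cleaved 8-mer peptides that were fused to a cDNA oligonucleotide and held on magnetic beads by their N-terminus. Each 0.01 ml reaction used a 1:10 enzyme:substrate ratio in 50 mM HEPES pH 7.5 with CaCl2 and NaCl and ran 7.5, 15 or 30 min. Released DNA was adapter-tagged by PCR and sequenced, and read counts gave abundance. The cleavage Z-score came from log counts against furin-free reactions, lowess-adjusted and scaled by median absolute deviation.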

furin, P09958, sequence (P09958 whole entry): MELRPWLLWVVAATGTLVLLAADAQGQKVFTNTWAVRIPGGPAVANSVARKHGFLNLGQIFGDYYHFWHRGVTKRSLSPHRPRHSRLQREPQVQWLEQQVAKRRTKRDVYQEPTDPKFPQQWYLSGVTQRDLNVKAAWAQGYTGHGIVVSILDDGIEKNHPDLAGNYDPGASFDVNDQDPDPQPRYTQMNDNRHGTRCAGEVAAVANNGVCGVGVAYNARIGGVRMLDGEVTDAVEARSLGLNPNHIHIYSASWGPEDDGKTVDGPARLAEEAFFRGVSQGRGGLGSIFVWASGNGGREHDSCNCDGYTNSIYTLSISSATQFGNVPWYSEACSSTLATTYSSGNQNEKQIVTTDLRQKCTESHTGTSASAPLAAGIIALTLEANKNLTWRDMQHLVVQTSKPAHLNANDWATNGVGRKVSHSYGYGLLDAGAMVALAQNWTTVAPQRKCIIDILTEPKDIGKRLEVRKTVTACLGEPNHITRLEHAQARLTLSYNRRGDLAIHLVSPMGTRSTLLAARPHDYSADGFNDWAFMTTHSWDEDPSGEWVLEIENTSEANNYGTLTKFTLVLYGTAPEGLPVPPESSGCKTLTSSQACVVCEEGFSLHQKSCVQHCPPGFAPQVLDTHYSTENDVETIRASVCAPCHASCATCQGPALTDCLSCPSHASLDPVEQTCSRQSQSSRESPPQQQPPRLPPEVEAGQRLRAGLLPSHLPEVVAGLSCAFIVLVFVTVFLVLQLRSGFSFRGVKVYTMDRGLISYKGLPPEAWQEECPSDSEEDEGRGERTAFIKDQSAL

Row | Sequence | furin cleavage Z-score (7.5 min) | furin cleavage Z-score (15 min) | furin cleavage Z-score (30 min)
1 | CALEVLFQGPAGNASASA [NG9] | -2.01 (inactive) | -0.768 (inactive) | -2.01 (inactive)
2 | CAEVVESTWVAGNASASA [HC133] | 0.708 (inactive) | -0.27 (inactive) | -1.67 (inactive)
3 | CADHMEECSQAGNASASA [HC1815] | -0.251 (inactive) | -0.239 (inactive) | -0.816 (inactive)
4 | CACRAAGLQDAGNASASA [HC1522] | -0.902 (inactive) | -1.39 (inactive) | -1.09 (inactive)
5 | CASTLCSAHLAGNASASA [HC2505] | 0.374 (inactive) | 0.0643 (inactive) | -1.17 (inactive)
6 | CARDRRSPAEAGNASASA [FS-3152] | 10.2 (active) | 8.19 (active) | 8.7 (active)
7 | CARDLRGLAEAGNASASA [FS-2904] | -1.94 (inactive) | 0.23 (inactive) | 0.275 (inactive)
8 | CARPRRGIIFAGNASASA [FS-3021] | 1.06 | 1.16 | 5.75 (active)
9 | CARPRRSEKQAGNASASA [FS-1965] | 3.36 | 4.62 (active) | 3.66 (active)
10 | CARIFRSIKQAGNASASA [FS-2148] | 0.0894 (inactive) | 2.91 | 5.31 (active)
11 | CARIFRSSDFAGNASASA [FS-2030] | 0.78 (inactive) | -0.809 (inactive) | 0.131 (inactive)
12 | CARIFRHSSVAGNASASA [FS-2949] | 1.97 | 0.695 (inactive) | 1.03
13 | CARPRRQGEVAGNASASA [FS-3023] | 0.519 (inactive) | 0.202 (inactive) | 0.396 (inactive)
14 | CAWYELTPAEAGNASASA [HC924] | -1.27 (inactive) | -1.36 (inactive) | 1.04
15 | CAAARALAHGAGNASASA [HC234] | 0.0166 (inactive) | -0.81 (inactive) | 0.0305 (inactive)
16 | CAEVPCHRPTAGNASASA [HC2418] | 0.387 (inactive) | -0.0389 (inactive) | 0.307 (inactive)
17 | CASTSCSAHLAGNASASA [HC2517] | 0.382 (inactive) | 1.16 | 0.668 (inactive)
18 | CAAEITGHVKAGNASASA [HC1177] | 0.655 (inactive) | 2.37 | 0.185 (inactive)
19 | CARDLAVAVEAGNASASA [HC643] | 1.07 | -0.796 (inactive) | 1.14
20 | CARPRRSSTQAGNASASA [FS-3025] | 6.4 (active) | 8.65 (active) | 6.89 (active)
21 | CARPRRSPAQAGNASASA [FS-1764] | 9.55 (active) | 11 (active) | 8.87 (active)
22 | CARDRRQATEAGNASASA [FS-1692] | 3.4 | 4.98 (active) | 3.64 (active)

Row | Sequence | furin cleavage Z-score (7.5 min) | furin cleavage Z-score (15 min) | furin cleavage Z-score (30 min)
23 | CARPRRGSTAAGNASASA [FS-2743] | 0.592 (inactive) | 0.93 (inactive) | 0.391 (inactive)
24 | CARPRRPASPAGNASASA [FS-2581] | 0.54 (inactive) | -0.0908 (inactive) | -2 (inactive)
25 | CARPRRRYYPAGNASASA [FS-1763] | 0.0891 (inactive) | 0.798 (inactive) | -1.17 (inactive)
26 | CARPRRSTSPAGNASASA [FS-3026] | 10.5 (active) | 9.5 (active) | 8.81 (active)
27 | CADARRSPDQAGNASASA [FS-2627] | -0.496 (inactive) | -1.36 (inactive) | -0.54 (inactive)
28 | CAEVPCHRPHAGNASASA [HC2415] | 0.403 (inactive) | -0.336 (inactive) | 0.894 (inactive)
29 | CAADAILHTPAGNASASA [HC269] | 0.255 (inactive) | -1.84 (inactive) | -0.719 (inactive)
30 | CAIEPRSFSQAGNASASA [TR3] | -0.606 (inactive) | -1.14 (inactive) | -0.409 (inactive)
31 | CATTPKSGSWAGNASASA [HC51] | -0.56 (inactive) | -0.574 (inactive) | -0.879 (inactive)
32 | CAKPARLIVFAGNASASA [HC1448] | 0.00411 (inactive) | -1.12 (inactive) | -1.48 (inactive)
33 | CARPRRYLYQAGNASASA [FS-2285] | 3.25 | 3.5 | 5.12 (active)
34 | CARPRRSIVFAGNASASA [FS-3229] | 4.51 (active) | 5.67 (active) | 7.41 (active)
35 | CASRPCSAHLAGNASASA [HC2493] | 0.596 (inactive) | 1.57 | 0.79 (inactive)
36 | CADDEVVTSTAGNASASA [HC2291] | 0.608 (inactive) | 0.354 (inactive) | -0.134 (inactive)
37 | CARRRRSSSVAGNASASA [FS-2299] | 3.15 | 3.17 | 3.52 (active)
38 | CARSFRTASVAGNASASA [FS-3078] | 0.727 (inactive) | 0.141 (inactive) | 1.09
39 | CARRRRSSSTAGNASASA [FS-3068] | 8.2 (active) | 7.85 (active) | 5.87 (active)
40 | CARRDRSTSIAGNASASA [FS-3203] | -0.171 (inactive) | 0.756 (inactive) | 1.79
41 | CARRSRAASVAGNASASA [FS-1839] | 1.46 | 1.72 | 3.72 (active)
42 | CARRNRSTSTAGNASASA [FS-2072] | 4.22 (active) | 6.96 (active) | 4.29 (active)
43 | CALRKRSSSTAGNASASA [FS-3179] | 0.00727 (inactive) | 0.0326 (inactive) | -0.921 (inactive)

From the supplement of paper PMC3545927
